Compound activity: PubChem, National Center for Advancing Translational Sciences (NCATS)
IP6K1 inhibitor: IP6K1 kinase inhibition; Q92551; IP6K1 kinase, ADP-Glo luminescence, 2 h; stronger effect = lower value; activity change, % (series mostly up to about 58 µM); 140,000 tested, 0.81% active; AID 1645851; in the data active = activity change below about -25%; also: % is scaled to controls: 0 for no effect and ±100 for the full control effect
Target sequence (Q92551 whole entry, looked up): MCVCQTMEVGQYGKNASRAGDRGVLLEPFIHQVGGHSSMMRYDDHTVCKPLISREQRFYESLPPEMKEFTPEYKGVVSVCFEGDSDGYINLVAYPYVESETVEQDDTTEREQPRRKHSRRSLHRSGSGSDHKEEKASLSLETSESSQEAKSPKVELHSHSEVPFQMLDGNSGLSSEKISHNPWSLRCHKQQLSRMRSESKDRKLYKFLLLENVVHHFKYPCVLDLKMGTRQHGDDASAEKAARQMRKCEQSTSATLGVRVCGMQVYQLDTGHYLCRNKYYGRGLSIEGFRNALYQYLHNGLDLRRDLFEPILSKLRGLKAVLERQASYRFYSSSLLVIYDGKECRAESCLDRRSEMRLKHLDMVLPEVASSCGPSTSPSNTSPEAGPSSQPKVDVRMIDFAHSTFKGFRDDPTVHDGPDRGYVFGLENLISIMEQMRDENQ
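ADP-Glo luminescence measures ADP made by human IP6K1 during a 2 h RT reaction with ATP/IP6 (mix at 1.3 mM/130 uM); top library doses 57.5 and 19.1 uM final.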
KDM5B inh: inhibitors of human KDM5B histone demethylase | Potency, µM (doses to about 57.7 µM), actives largely listed as inhibitors | 220,000 tested, 2.6% active | KDM5B demethylase, FDH-coupled NADH fluorescence (FDH is formaldehyde dehydrogenase) | Q9UGL1 | AID 1347165; also: potency is read from the fitted curve at half-maximal effect; 0% is about no effect; nearly all actives have a fitted effect of over 70% in size
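Compound dilutions met 200 nM (final) KDM5BΔAP for 10 min at room temperature before substrate addition. The substrate mix held 12.5 µM H3K4me3 with cofactors 25 µM α-ketoglutarate and 50 µM Fe²⁺. NADH signal gain over 30 min defined activity.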
IP6K1 conf: confirmation of human IP6K1 inhibitors; shares compounds with IP6K1 inhibitor; recombinant IP6K1 kinase, ADP-Glo luminescence, 2 h; Potency, µM (highest dose often 49 µM), for the others: top-dose activity change, negative = inhibition, most hits filed as inhibitors; 1,200 tested, 13% active; also: potency is read from the fitted curve at half-maximal effect; % is scaled to controls: 0 for no effect and ±100 for the full control effect; nearly all actives have a fitted effect of over 65% in size
Active calls of the source: *; i = inactive; ? = inconclusive; · = no result shown. In the library only some 2.8% were active in any assay of this set; here they are far more common. Unless noted, calls follow the shape of the dose curve; as a rule, active = well fitted inhibition curve with a large enough effect; inconclusive = small, poorly fitted or top-dose-only effect; inactive = no such curve, though single readings can be large or run the other way.

SMILES	IP6K1 inhibitor	KDM5B inh	others
COc1cc2c(cc1Oc1cccc(N(C)C)c1)NC(=O)C21CCN(Cc2cccc(O)c2)CC1	-18	i
COC1CC(OC2CCC3(C=O)C(CCC4C3CCC3(C)C(C5=CC(=O)OC5)CCC43O)C2)OC(C)C1OC1OC(CO)C(O)C(O)C1O (centres undefined)	22	·
COc1ccc(-c2cc([C@H]3CN4CC[C@H]3C[C@@H]4CNC(=O)C3CC3)nc(C)n2)cc1OC	9	?
CC(=O)c1ccc(NC(=O)NC[C@H]2C[C@@H]3CCN2C[C@@H]3c2cc(-c3ccco3)nc(C)n2)cc1	-14	i
COCC(=O)NC[C@H]1C[C@@H]2CCN1C[C@@H]2c1cc(-c2ccccc2OC)nc(C)n1	4	35µM*
N[n+]1cn[nH]c1	·	i
COc1ccccc1CC(=O)N1CC2(CCN(C)CC2)c2cc(OC)c(OCc3ccccc3)cc21	-15	i
O=c1ccc(-c2cccs2)c2n1C[C@H]1C[C@@H]2CN(S(=O)(=O)c2cccc(C(F)(F)F)c2)C1	25	i
CCCS(=O)(=O)N1C[C@@H]2C[C@H](C1)c1c(-c3ccc(Cl)cc3)ccc(=O)n1C2	5	?
O=C(c1ccccc1)N1C[C@@H]2C[C@H](C1)c1ccc(-c3cccc(C(F)(F)F)c3)c(=O)n1C2	10	25µM*
O=C(O)CCC(=O)N1C[C@@H]2C[C@H](C1)c1ccc(-c3ccc(Cl)cc3)c(=O)n1C2	-1	35µM*
CCOc1ccc(CN(CCc2ccc3c(c2)OCO3)Cc2cccc(Br)c2)cc1	-57*	?
CCOC(=O)[C@H]1CN(C(=O)c2cc3ccccc3s2)[C@]2(C)C(=O)N(CC3CC3)c3ccccc3[C@H]12	-3	·
CN(Cc1cccc(-c2ccncc2)c1)C(=O)Oc1ccc(-c2ccc(C(N)=O)cc2)cc1	-14	·
CCCS(=O)(=O)Nc1ccc(=O)n2c1[C@@H]1C[C@@H](CN(C(=O)c3ccc(OC)cc3)C1)C2	5	i
O=c1ccc(-c2cccs2)c2n1C[C@H]1C[C@@H]2CN(S(=O)(=O)c2cccs2)C1	3	32µM*
C=C1CC[C@H]2[C@@H](/C=C(\C)C(=O)[C@@]3(OC(C)=O)C[C@H](C)[C@H](OC(=O)c4ccccc4)[C@@H]3[C@H]1OC(C)=O)C2(C)C	6	·
COP(=S)(OC)SCN1C(=O)c2ccccc2C1=O	-37*	·	IP6K1 conf=18µM*
COc1ccc(CC(=O)N2CCN(Cc3ccccc3-c3ccc(C)c(Cl)c3)CC2)cc1	-6	·
CSc1ccc(-c2ccc(=O)n3c2[C@@H]2C[C@@H](CN(S(C)(=O)=O)C2)C3)cc1	-1	35µM*
Cc1cc(O)c2c(C)c(CC(=O)N3CCN(C)CC3)c(=O)oc2c1	·	i
COCC1CN(C2CCC2)CC12CCN(Cc1cccnc1)CC2 (centres undefined)	7	28µM*
CCCCOC(=O)N1C[C@H](C(=O)OCC)[C@H]2c3ccccc3N(CC3CC3)C(=O)[C@]21C	4	·
Cc1nc(-c2ccco2)cc([C@H]2CN3CC[C@H]2C[C@@H]3CNC(=O)C2CC2)n1	-6	35µM*
c1ccc(O[C@H]2CNC3Cc4c([nH]c5ccccc45)C2C3)nc1 (some centres undefined)	27	·
SMILES	IP6K1 inhibitor	KDM5B inh	others
O=C(O)COCC(=O)N1C[C@@H]2C[C@H](C1)c1ccc(-c3cccc(C(F)(F)F)c3)c(=O)n1C2	4	32µM*
COc1cc(O)c2c(c1)/C=C/C[C@@H](O)[C@@H](O)C(=O)CCC[C@H](C)OC2=O	1	·
CCOC(=O)[C@H]1CN([S+](=O)([O-])c2cccs2)[C@]2(C)C(=O)N(CC3CC3)c3ccccc3[C@H]12	5	·
CCCS(=O)(=O)Nc1ccc(=O)n2c1[C@@H]1C[C@@H](CN(C(=O)COc3ccccc3)C1)C2	14	32µM*
OCC1CN(C2CCC2)CC12CCN(Cc1cccnc1)CC2 (centres undefined)	11	?
CSCC(=O)N1C[C@@H]2C[C@H](C1)c1c(-c3ccc(NC(C)=O)cc3)ccc(=O)n1C2	2	28µM*
COCC(=O)NC[C@H]1C[C@@H]2CCN1C[C@@H]2c1cc(-c2ccccc2)nc(C)n1	9	i
CCOC(=O)[C@H]1CN(C(=O)/C=C/c2ccccc2)[C@]2(C)C(=O)N(CC3CC3)c3ccccc3[C@H]12	-13	·
CCC(CC)c1cc([C@H]2CN3CC[C@H]2C[C@@H]3CNC(=O)COc2ccccc2)nc(-c2ccncc2)n1	13	25µM*
C=C(C)C(=O)O[C@H]1[C@@H]2[C@H](C)C(=O)O[C@@H]2C[C@@H](C)[C@@H]2C=CC(=O)[C@]21C	-5	·
O=C(O)COCC(=O)N1C[C@@H]2C[C@H](C1)c1ccc(-c3cc4ccccc4s3)c(=O)n1C2	48	?
O=C(c1ccccc1)N1C[C@@H]2C[C@H](C1)c1ccc(-c3ccc(Cl)cc3)c(=O)n1C2	-4	i
CCOC(=O)[C@@H]1[C@H]2c3ccccc3N(CCOC)C(=O)[C@H]2N(C(=O)OCC)[C@@H]1c1ccccc1	-9	·
COc1ccc(-c2ccc(=O)n3c2[C@@H]2C[C@@H](CN(C(=O)CSC)C2)C3)cc1	-3	i
CCC(CC)c1cc([C@H]2CN3CC[C@H]2C[C@@H]3CNC(=O)Cc2cccs2)nc(-c2ccncc2)n1	8	i
C#C[C@H]1CN2CC[C@H]1C[C@@H]2COC(=O)NCCC	-20	?
COc1ccc(-c2cc([C@H]3CN4CC[C@H]3C[C@@H]4CNC(=O)NC(C)C)nc(C)n2)cc1OC	8	32µM*
CN1CCN(C(=O)Cc2c[nH]c3ncc(-c4ccc(CO)cc4)cc23)CC1	6	?
Cc1noc(-c2ccc(N3CC4CC(C3)c3cccc(=O)n3C4)nc2)n1 (centres undefined)	1	22µM*
COc1ccc(S(=O)(=O)NC[C@H]2C[C@@H]3CCN2C[C@@H]3CN2CCC(Cc3ccccc3)CC2)cc1	-2	i
C/C=C(/C)C1C=CC2CC(C)CC(C)C2C1/C(O)=C1\C(=O)NC(CC(C)(O)C(=O)O)C1=O (centres undefined)	-4	·
CCOP(=O)(OCC)Oc1ccc2c(C)cc(=O)oc2c1	16	·
O=c1c(-c2cccc(C(F)(F)F)c2)ccc2n1C[C@H]1C[C@@H]2CN(S(=O)(=O)c2cccs2)C1	4	?
CCOc1ccc(CN(CCc2ccc3c(c2)OCO3)Cc2ccc(C)cc2)cc1	-2	?
CCNC(=O)NC[C@H]1C[C@@H]2CCN1C[C@@H]2c1cc(-c2ccc(OC)c(OC)c2)nn1C	6	i
CCOC(=O)[C@H]1CN(C(=O)Nc2ccc3c(c2)OCO3)[C@]2(C)C(=O)N(CC3CC3)c3ccccc3[C@H]12	7	·
CCOC(=O)[C@H]1CN(C(=O)COc2ccccc2)[C@]2(C)C(=O)N(CC3CC3)c3ccccc3[C@H]12	-20	·
COc1ccc(-c2cc([C@H]3CN4CC[C@H]3C[C@@H]4CNC(=O)C3CCC3)nc(C)n2)cc1OC	68	32µM*
Cc1nc(N2CC3CC(C2)c2cccc(=O)n2C3)c2c(C)nn(C)c2n1 (centres undefined)	-7	i
